# Assay results: PubChem BioAssay (NCATS)
# A number with no mark means an inactive call. Inconclusive results are not listed. Where a call stands in place of a potency, no number is given. Activity calls are given as the source filed them. Unless noted, calls follow the shape of the dose curve; as a rule, active = well fitted curve in the direction sought with a large enough effect; inconclusive = small, poorly fitted or top-dose-only effect, or another doubt; inactive = no such curve, though single readings can be large; an effect the other way counts as inactive or inconclusive.
# Columns and labels:
# [1] = target: DNA repair nuclease/redox regulator APEX1 (Homo sapiens) (UniProt P27695); experiment: qHTS Validation Assay for Inhibitors of the Human Apurinic/apyrimidinic Endonuclease 1 (APE1) (AID 1705;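 also: TAMRA fluorescence gain over two minutes as APE1 cuts a quenched THF abasic duplex; series mostly up to about 57 µM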)
# Sequence of DNA repair nuclease/redox regulator APEX1 (Homo sapiens) (P27695 whole entry, looked up): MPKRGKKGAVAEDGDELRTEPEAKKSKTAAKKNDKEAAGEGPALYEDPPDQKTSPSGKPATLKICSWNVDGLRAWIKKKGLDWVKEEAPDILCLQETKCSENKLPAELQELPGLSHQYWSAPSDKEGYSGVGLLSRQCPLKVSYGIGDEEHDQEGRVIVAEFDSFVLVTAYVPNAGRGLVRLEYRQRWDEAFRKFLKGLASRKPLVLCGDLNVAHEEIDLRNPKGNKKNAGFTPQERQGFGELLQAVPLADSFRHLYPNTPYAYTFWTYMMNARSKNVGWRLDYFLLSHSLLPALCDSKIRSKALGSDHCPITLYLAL
# Procedure, shortened: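 Activity read as rising fluorescence (598 nm emission, 525 nm excitation) from incision of a TAMRA/BHQ-2 duplex carrying a THF abasic site (50 nM). Compound and enzyme sat 15 min at RT before substrate start; signal change between first and third 60-s reads.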
# [2] = Counterscreen for APE1 Inhibitors: Fluorescent Dye Displacement Validation Assay (AID 1707)
# Procedure, shortened: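 Thiazole Orange displacement from dsDNA: 250 nM ThO with 50 nM TAMRA-labelled abasic-site (tetrahydrofuran) duplex in 50 mM Tris-HCl pH7.5, 50mM NaCl, 2 mM MgCl2, 0.01% Tween-20. Loss of endpoint fluorescence (ex 480 nm, em 540 nm) flags DNA binders.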
# [3] = target: Endonuclease 4 (Escherichia coli (strain K12)) (UniProt P0A6C1); experiment: Counterscreen for APE1 Inhibitors: qHTS Validation Assay for Inhibitors of Endonuclease IV (AID 1708)
# Procedure, shortened: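 E. coli EndoIV at 2 nM final, preincubated 15 min at room temperature with compound, then 50 nM TAMRA/BHQ-2 THF abasic-site duplex added. Buffer: 50 mM Tris-HCl pH 7.5, 50 mM NaCl, 2 mM MgCl2, 1 mM DTT, 0.01% Tween-20. Kinetic fluorescence increase, third minus first read.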
# [4] = qHTS for differential inhibitors of proliferation of Plasmodium falciparum line Dd2 (AID 1882); conditions: Potency: Plasmodium falciparum Dd2 proliferation inhibition; also: nearly all actives have a fitted effect of over 65% in size; also: potency is read from the fitted curve at half-maximal effect; as to activity change, negative = inhibition: series mostly up to about 29 µM
# Procedure, shortened: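 Dd2-infected erythrocytes (0.3% parasitemia, 2.5% hematocrit final) incubated with compound 72 h at 37 C, 5% CO2; lysed with saponin/Triton buffer containing SYBR Green I, incubated overnight in the dark, then read by fluorescence (485/535 nm). Normalized to 0.29 uM artemisinin and DMSO.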
# [5] = qHTS for differential inhibitors of proliferation of Plasmodium falciparum line W2 (AID 1883); conditions: Potency: Plasmodium falciparum W2 proliferation inhibition;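 also: potency is read from the fitted curve at half-maximal effect; parasites grown with compound for 72 h before lysis and staining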
# [6] = qHTS for differential inhibitors of proliferation of Plasmodium falciparum line HB3 (AID 1886); conditions: Potency: Plasmodium falciparum HB3 proliferation inhibition;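 also: parasites grown with compound for 72 h before SYBR Green readout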
# [7] = qHTS Assay for Modulators of Human Peripheral Myelin Protein 22 (PMP22) Expression/Activity (AID 1967; active = well fitted curve in the direction sought with a large enough effect in the signal ratio; the % refers to the signal ratio)
# Procedure, shortened: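 Readout is the corrected green/red luminescence ratio after 24 h compound exposure, normalised to untreated cells (0%). Engineered MSC80 mouse Schwann cells express green luciferase from the mouse Pmp22 promoter and red luciferase from EF-alpha as internal control.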
# [8] = target: ATP-dependent DNA helicase Q1 (Homo sapiens) (UniProt P46063); experiment: qHTS Validation Assay for Inhibitors of RecQ-Like Dna Helicase 1 (RECQ1) (AID 2353)
# Sequence of ATP-dependent DNA helicase Q1 (Homo sapiens) (P46063 whole entry, looked up): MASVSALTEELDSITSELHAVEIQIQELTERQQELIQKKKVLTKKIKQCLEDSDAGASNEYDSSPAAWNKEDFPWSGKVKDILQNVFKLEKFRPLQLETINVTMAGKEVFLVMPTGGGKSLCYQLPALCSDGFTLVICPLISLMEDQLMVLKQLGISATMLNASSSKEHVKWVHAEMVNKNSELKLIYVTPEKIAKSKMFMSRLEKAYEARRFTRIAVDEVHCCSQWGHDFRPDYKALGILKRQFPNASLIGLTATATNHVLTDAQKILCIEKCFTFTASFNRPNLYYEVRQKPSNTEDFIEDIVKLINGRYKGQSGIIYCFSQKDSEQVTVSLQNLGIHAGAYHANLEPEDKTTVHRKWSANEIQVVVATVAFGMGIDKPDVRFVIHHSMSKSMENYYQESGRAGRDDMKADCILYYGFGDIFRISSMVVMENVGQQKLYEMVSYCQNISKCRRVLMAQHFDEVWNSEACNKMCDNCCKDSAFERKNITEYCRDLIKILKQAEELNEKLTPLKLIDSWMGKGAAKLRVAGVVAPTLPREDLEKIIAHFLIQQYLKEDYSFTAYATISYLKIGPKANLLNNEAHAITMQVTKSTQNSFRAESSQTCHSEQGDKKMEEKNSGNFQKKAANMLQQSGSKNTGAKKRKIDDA
# Procedure, shortened: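 50 nM RECQ1T1 preincubated 15 min with compound in Tris pH 8.0 buffer with MgCl2, DTT, Tween-20 and 2.5 ug/ml poly(dI-dC); started with 200 nM TAMRA/BHQ-2 forked duplex and 2 mM ATP. Unwinding read as fluorescence (525/598 nm), two reads 2 h apart.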
# [9] = Validation screen for small molecules that induce DNA re-replication in MCF 10A normal breast cells (AID 463097); also: nearly all actives have a fitted effect of over 60% in size
# Procedure, shortened: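 Read-out is Hoechst total nuclear intensity by fluorescence scanning imager, flagging increased high-DNA-content nuclei. Compounds were incubated with MCF 10A cells for 48 hr (37 C, 5% CO2) before 40 min staining.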
# [10] = Quantitative high throughput screen for delayed death inhibitors of the malarial parasite plastid, 48 hour incubation (AID 488752); also: nearly all actives have a fitted effect of over 65% in size; also: potency is read from the fitted curve at half-maximal effect
# Procedure, shortened: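 Erythrocytes infected with firefly luciferase-expressing P. falciparum (2% hematocrit, 0.1% parasitemia) cultured with compound for 48 h at 37 C, 5% CO2, in RPMI 1640/0.5% Albumax. Growth inhibition read as loss of luminescence.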
# [11] = target: M-phase phosphoprotein 8 (Homo sapiens) (UniProt Q99549); experiment: qHTS Validation Assay for Inhibitors for MPP8 Chromodomain Interactions with Methylated Histone Tails (AID 488949); also: nearly all actives have a fitted effect of over 55% in size; also: potency is read from the fitted curve at half-maximal effect;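 as to activity change, negative = inhibition: AlphaScreen signal from MPP8 chromodomain bound to biotinylated H3K9me3 peptide; top concentration of the series differs between compounds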
# Procedure, shortened: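 AlphaScreen proximity signal from streptavidin donor and Ni-chelate acceptor beads (10 ug/mL each) reported binding of MPP8 to trimethyl-K9 H3(1-18) peptide, both at 50 nM. The complex formed 30 min before a 30 min compound exposure at room temperature, in PBS pH 7.4.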
# [12] = target: Thyrotropin receptor (Homo sapiens) (UniProt P16473); experiment: qHTS Assay for Antagonists of the Thyroid Stimulating Hormone Receptor (AID 488980); also: series mostly up to about 58 µM
# Sequence of Thyrotropin receptor (Homo sapiens) (P16473 whole entry, looked up): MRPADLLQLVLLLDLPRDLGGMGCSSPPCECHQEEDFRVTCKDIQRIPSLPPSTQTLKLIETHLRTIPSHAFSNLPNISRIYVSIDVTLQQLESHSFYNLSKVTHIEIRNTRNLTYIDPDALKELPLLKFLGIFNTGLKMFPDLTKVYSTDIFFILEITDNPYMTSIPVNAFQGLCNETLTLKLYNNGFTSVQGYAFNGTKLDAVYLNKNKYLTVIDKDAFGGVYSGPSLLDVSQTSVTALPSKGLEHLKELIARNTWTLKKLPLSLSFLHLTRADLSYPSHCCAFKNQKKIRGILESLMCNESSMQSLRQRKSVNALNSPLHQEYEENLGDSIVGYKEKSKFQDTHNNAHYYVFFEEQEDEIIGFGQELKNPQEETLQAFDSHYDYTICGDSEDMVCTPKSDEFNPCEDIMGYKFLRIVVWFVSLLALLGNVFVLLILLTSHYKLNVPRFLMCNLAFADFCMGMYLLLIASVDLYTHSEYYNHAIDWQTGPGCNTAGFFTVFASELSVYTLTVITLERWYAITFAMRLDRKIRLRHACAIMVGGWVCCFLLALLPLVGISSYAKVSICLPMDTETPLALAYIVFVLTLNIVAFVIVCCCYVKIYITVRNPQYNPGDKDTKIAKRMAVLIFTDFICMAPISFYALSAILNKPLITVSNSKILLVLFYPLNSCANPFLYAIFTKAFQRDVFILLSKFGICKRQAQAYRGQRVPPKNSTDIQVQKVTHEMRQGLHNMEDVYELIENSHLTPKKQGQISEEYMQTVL
# Procedure, shortened: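 Inhibition of cAMP raised by EC80 TSH (4 nM final) was read by HTRF, with lysate cAMP competing against cAMP-d2 for cryptate antibody after 30 min at room temperature. The cells were transfected HEK293 held in phosphodiesterase inhibitor RO 20-1724 at 70 uM.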
# [13] = target: Galactokinase (Homo sapiens) (UniProt P51570); experiment: qHTS Validation Assay for Inhibitors of Human Galactokinase (GALK) (AID 493189)
# Sequence of Galactokinase (Homo sapiens) (P51570 whole entry, looked up): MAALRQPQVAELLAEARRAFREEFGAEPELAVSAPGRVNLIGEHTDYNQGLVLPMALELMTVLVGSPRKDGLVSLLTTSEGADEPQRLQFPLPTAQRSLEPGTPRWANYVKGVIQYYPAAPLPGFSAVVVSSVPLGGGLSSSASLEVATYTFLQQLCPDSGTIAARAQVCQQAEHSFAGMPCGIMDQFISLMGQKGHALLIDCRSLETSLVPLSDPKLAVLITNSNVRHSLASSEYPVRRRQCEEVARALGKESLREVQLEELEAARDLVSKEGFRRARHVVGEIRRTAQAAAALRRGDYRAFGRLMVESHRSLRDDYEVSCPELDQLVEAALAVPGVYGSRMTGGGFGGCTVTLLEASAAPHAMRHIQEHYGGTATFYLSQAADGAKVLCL
# Procedure, shortened: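 Inhibition was measured as remaining ATP, detected by luciferase luminescence after a 1 h room-temperature reaction. Final conditions: 5 nM GALK, 100 uM galactose, 35 uM ATP, pH 8.0 HEPES buffer.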
# [14] = Validation screen for small molecules that induce DNA re-replication in SW480 colon adenocarcinoma cells (AID 504364)
# Procedure, shortened: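 SW480 cells (250/well) exposed 48 h at 37 C, 5% CO2, then Hoechst-stained 40 min. Nuclear DNA content imaged by fluorescence scanning (405 nm excitation, 500-530 nm emission); re-replication scored as increased nuclei with elevated intensity.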
# [15] = target: Voltage-gated inwardly rectifying potassium channel KCNH2 (Homo sapiens) (UniProt Q12809); experiment: qHTS Assay for Small Molecule Inhibitors of the Human hERG Channel Activity (AID 588834);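 also: top concentration of the series differs between compounds; lower thallium flux fluorescence means stronger hERG block; nearly all actives have a fitted effect of over 50% in size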
# Procedure, shortened: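 Kinetic FDSS fluorescence; U2OS + hERG BacMam (~100 virus particles/cell); FluxOR Tl+ flux; ~10 min cpd; AC50 (Hill).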
# [16] = target: Rap guanine nucleotide exchange factor 3 (Homo sapiens) (UniProt O95398); experiment: Counterscreen qHTS for antagonist of cAMP-regulated guanine nucleotide exchange factor 3 (EPAC1) (AID 1645888);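 also: fluorescence loss as bound BODIPY-GDP is released from Rap1B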
# Sequence of Rap guanine nucleotide exchange factor 3 (Homo sapiens) (O95398 whole entry, looked up): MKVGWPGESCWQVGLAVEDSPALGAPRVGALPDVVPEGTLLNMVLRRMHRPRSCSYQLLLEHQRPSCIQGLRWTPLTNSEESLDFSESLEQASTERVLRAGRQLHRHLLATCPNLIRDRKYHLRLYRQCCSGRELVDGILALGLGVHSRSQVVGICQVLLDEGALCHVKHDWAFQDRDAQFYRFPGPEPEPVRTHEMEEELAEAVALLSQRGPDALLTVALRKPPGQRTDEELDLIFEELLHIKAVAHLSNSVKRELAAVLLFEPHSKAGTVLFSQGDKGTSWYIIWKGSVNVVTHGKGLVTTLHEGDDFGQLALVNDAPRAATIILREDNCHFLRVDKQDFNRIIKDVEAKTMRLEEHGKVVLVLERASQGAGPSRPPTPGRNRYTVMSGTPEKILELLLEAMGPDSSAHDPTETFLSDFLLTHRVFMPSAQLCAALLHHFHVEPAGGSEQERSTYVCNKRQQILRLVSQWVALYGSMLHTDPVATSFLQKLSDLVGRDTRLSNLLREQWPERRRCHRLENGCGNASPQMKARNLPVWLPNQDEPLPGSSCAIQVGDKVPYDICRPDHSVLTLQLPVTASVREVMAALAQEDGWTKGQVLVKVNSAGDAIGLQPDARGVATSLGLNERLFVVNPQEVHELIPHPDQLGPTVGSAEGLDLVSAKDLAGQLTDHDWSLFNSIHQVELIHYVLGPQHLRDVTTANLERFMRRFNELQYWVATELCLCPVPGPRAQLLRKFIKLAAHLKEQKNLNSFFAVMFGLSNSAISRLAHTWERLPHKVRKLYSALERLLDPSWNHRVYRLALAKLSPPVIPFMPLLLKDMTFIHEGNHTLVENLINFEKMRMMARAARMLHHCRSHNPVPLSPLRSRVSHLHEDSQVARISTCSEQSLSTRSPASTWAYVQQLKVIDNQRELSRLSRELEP
# Procedure, shortened: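 Rap1B–BODIPY-GDP (250 nM) with 50 uM GDP; compounds pin-transferred to 9.74 nM–152 uM final (activator) or from 7.32 nM upwards (inhibitor). Fluorescence Ex/Em 480/540 nm read at 5 and 30 min, then after adding cAMP or buffer, at room temperature.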
# [17] = qHTS for differential inhibitors of proliferation of Plasmodium falciparum line GB4 (AID 1816); conditions: Potency: Plasmodium falciparum GB4 proliferation inhibition;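 also: potency is read from the fitted curve at half-maximal effect; parasite growth measured after 72 h incubation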
# [18] = qHTS for differential inhibitors of proliferation of Plasmodium falciparum line 3D7 (AID 1876); also: potency is read from the fitted curve at half-maximal effect
# [19] = target: RecQ-like DNA helicase BLM (Homo sapiens) (UniProt P54132); experiment: qHTS Validation Assay for Inhibitors of Bloom's syndrome helicase (BLM) (AID 2364); also: potency is read from the fitted curve at half-maximal effect
# Sequence of RecQ-like DNA helicase BLM (Homo sapiens) (P54132 whole entry, looked up): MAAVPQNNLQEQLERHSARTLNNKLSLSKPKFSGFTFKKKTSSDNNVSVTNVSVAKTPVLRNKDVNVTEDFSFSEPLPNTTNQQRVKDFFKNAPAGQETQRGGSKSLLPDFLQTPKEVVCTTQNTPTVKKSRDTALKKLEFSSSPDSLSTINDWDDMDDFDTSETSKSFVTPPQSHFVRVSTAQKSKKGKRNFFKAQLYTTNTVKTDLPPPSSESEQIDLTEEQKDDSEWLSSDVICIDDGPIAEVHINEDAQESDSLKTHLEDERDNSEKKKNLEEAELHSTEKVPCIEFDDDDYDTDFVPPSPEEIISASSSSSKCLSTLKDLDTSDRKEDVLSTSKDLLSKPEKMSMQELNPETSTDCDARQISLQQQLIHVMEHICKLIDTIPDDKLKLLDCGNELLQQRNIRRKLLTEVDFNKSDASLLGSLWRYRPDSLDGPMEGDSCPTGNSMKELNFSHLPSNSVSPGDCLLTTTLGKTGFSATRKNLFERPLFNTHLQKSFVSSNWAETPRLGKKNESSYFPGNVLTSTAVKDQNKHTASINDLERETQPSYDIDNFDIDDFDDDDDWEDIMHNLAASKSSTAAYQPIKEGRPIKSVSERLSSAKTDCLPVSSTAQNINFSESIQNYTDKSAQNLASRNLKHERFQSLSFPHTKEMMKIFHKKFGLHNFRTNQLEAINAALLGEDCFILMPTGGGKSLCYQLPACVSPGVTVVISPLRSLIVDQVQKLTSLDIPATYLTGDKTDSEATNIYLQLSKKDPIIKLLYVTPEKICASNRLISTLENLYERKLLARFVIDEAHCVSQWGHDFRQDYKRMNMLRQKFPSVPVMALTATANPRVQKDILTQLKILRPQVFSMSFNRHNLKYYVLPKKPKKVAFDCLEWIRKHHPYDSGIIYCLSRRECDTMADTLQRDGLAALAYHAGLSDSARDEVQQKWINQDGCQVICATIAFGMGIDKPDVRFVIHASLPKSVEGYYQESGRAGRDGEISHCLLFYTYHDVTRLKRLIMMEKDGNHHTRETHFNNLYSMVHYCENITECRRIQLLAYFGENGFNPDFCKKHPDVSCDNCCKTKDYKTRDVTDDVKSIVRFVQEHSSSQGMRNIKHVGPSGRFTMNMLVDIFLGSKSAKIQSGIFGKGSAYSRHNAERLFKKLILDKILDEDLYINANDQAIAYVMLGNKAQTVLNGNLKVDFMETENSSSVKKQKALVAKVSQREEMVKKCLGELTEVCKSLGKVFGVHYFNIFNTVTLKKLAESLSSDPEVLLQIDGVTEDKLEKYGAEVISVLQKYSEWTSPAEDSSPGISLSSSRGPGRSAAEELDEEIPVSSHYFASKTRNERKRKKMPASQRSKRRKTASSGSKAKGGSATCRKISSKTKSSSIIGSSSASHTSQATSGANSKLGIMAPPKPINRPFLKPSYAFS
# Procedure, shortened: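 50 nM BLM preincubated 15 min at room temperature with compound in pH 8.0 Tris buffer containing 2.5 ug/ml poly(dI-dC); started with 200 nM TAMRA/BHQ-2 forked duplex and 2 mM ATP (final). Unwinding read as TAMRA fluorescence increase, two reads 2 h apart.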
# [20] = target: Transient receptor potential cation channel subfamily V member 1 (Homo sapiens) (UniProt Q8NER1); experiment: HTS Assay for Compounds that Act as Enhancers of the Vanilloid Receptor 1 (AID 488979)
# Procedure, shortened: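 TRPV1 cells loaded with Fluo-8 calcium dye; compound added and Ca2+ signal (ex 480/em 520 nm) followed 3 min, then capsaicin at EC20 added and read 2 more min to detect enhancement.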
# [21] = target: Thyrotropin-releasing hormone receptor (Homo sapiens) (UniProt P34981); experiment: qHTS for Small Molecule Agonists and Allosteric Enhancers of Human TRH Receptor: Validation Screen for Agonists (AID 493127;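 active = calcium activation more than 3 SD above the typical response in the agonist read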); conditions: TRH receptor agonist cell assay; at 2 µM; active compounds read high
# Sequence of Thyrotropin-releasing hormone receptor (Homo sapiens) (P34981 whole entry, looked up): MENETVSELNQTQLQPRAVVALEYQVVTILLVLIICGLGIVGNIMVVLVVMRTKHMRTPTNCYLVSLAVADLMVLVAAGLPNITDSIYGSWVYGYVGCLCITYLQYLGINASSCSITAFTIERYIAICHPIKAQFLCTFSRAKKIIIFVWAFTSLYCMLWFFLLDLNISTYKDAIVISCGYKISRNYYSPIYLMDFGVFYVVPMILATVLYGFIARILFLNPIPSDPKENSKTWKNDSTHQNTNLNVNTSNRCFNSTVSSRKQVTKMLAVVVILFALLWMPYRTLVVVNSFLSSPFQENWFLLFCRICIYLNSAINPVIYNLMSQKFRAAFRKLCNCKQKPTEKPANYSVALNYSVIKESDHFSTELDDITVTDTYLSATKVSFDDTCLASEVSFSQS
# Procedure, shortened: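 TRHR cells loaded with fluo-8 calcium dye; FDSS kinetic fluorescence (Ex 480/Em 530) read at 1 s/cycle after 23 nL compound addition. Agonist-mode calcium response recorded before the 10 nM TRH (EC20) addition.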
# [22] = target: Ferritin light chain (Equus caballus) (UniProt P02791); experiment: qHTS Validation Assay for Identification of Novel General Anesthetics (AID 2323); also: series mostly up to about 77 µM
# Sequence of Ferritin light chain (Equus caballus) (P02791 2-175 limits assumed): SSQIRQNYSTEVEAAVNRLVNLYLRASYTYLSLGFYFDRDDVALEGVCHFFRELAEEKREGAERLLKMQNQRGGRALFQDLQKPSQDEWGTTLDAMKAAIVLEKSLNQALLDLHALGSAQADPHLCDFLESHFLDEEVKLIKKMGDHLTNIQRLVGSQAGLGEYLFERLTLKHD
# Procedure, shortened: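 Competitive displacement of the profluorescent anesthetic 1-AMA (50% saturated, PBS) from 10 uM apoferritin, 10 min, room temperature. Activity is normalized 380/535 nm fluorescence; concentration-response fitted with a four-parameter Hill equation.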
# [23] = Quantitative high throughput screen for delayed death inhibitors of the malarial parasite plastid, 96 hour incubation (AID 488745); also: potency is read from the fitted curve at half-maximal effect; nearly all actives have a fitted effect of over 70% in size
# Procedure, shortened: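 Luciferase-expressing P. falciparum in erythrocytes (2% hematocrit, 0.1% parasitemia) incubated with compound for 96 h at 37 C, 5% CO2, in RPMI 1640 with 0.5% Albumax. Growth inhibition read as decreased luminescence.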
smiles,measurement,setting,value
C[C@]12C[C@H](O)C3[C@@H](CCC4=CC(=O)CC[C@@]43C)[C@@H]1CC[C@@H]2C(=O)CO (stereo partly specified),Potency,[1],inactive
same,outcome,[2],inactive
same,Potency,[3],inactive
same,Potency,[4],inactive
same,Potency,[5],11.2 µM (active)
same,Potency,[6],inactive
same,outcome,[7],inactive
same,outcome,[8],inactive
same,Potency,[9],inactive
same,Potency,[10],inactive
same,Potency,[11],inactive
same,outcome,[12],inactive
same,outcome,[13],inactive
same,Potency,[14],inactive
same,Potency,[15],inactive
CCc1ccccc1NC1c2ccccc2C(=O)N1Cc1ccco1 (stereo unspecified),"activity change, negative = inhibition",[16],-4.2% [at 30.8 µM]
N#CC(Cc1ccc(O)c(O)c1)C(=O)N1CCc2ccccc21 (stereo unspecified),Potency,[1],inactive
same,outcome,[2],inactive
same,Potency,[3],inactive
same,Potency,[17],7.08 µM (active)
same,Potency,[18],3.55 µM (active)
same,Potency,[5],3.55 µM (active)
same,outcome,[8],inactive
same,Potency,[19],25.1 µM (active)
same,Potency,[9],inactive
same,Potency,[11],17.8 µM (active)
same,outcome,[20],inactive
same,outcome,[12],inactive
same,activation,[21],3.94%
same,outcome,[13],inactive
OC[C@@H]1[C@@H](c2ccccc2)C(c2ccccc2)=NN1c1ccccc1,Potency,[16],inactive
C=C[C@@H]1CN2CC[C@@H]1C[C@@H]2[C@H](O)c1ccnc2ccc(OC)cc12,Potency,[1],inactive
same,outcome,[2],inactive
same,Potency,[4],0.126 µM (active)
same,outcome,[22],inactive
same,outcome,[8],inactive
same,Potency,[19],inactive
same,Potency,[9],inactive
same,Potency,[23],0.0165 µM (active)
same,Potency,[10],0.0262 µM (active)
same,Potency,[14],inactive
